From PubChem BioAssay (NCATS)
“And” between values parts separate entries of the source, which are not always exact repeats. Identical values can stand only once. Results filed as inconclusive are left out. Where a call stands in place of a potency, no number is given. The source made the active and inactive calls. The call rests on the fitted dose curve; in most records, active means well fitted curve in the direction sought with a large enough effect; inconclusive means small, poorly fitted or top-dose-only effect, or another doubt; inactive means no such curve, though single readings can be large; an effect the other way counts as inactive or inconclusive.

How the values were obtained:
[1] = qHTS assay to identify small molecule inhibitors of chordoma cells - UCH-2 (AID 1259356); further: potency means the concentration at half of the fitted maximal effect
[2] = P-glycoprotein substrates identified in KB-8-5-11 adenocarcinoma cell line, qHTS therapeutic library screen (AID 1346987); further: nearly all actives have a fitted effect of over 65% in size; further: potency means the concentration at half of the fitted maximal effect
Outline: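 KB-8-5-11, a colchicine-selected P-gp-overexpressing KB-3-1 subline, was grown without colchicine for the assay. Cells were seeded at 500 cells/well, dosed in concentration-response and incubated 72 h at 37 degree C, 5% CO2. Viability was read by CellTiter-Glo luminescence.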

[3] = qHTS profiling for inhibitors of Plasmodium falciparum (HB3) proliferation (AID 743324); settings: Plasmodium falciparum HB3 blood-stage proliferation; at 28.7 µM (top of the series) unless noted
Outline: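 P. falciparum HB3 grown in erythrocytes (0.3% parasitemia, 2.5% hematocrit final) with compound for 72 h at 37 C, 5% CO2. Parasite DNA detected by SYBR Green after saponin/triton lysis overnight; normalized to 0.29 uM artemisinin and DMSO.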

[4] = Identifying Small Molecule Inhibitors of Pancreatic Cancer Stem Cells (A2780, Spheroid) (AID 1259357); settings: Potency: A2780 spheroid viability;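 further: spheroids pre-formed over 14 days in stem cell medium on hydrogel; compound exposure lasted 48 h before the ATP luminescence read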
Outline: (§1)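 Spheroids grown 14 days in stem cell media on nonadherent hydrogel before screening; cells attached 4 h, then compound exposure 48 h at 37C, 5% CO2. CellTiter-Glo luminescence normalized to DMSO (no inhibition) and no-cell wells (full inhibition).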

[5] = Identifying Small Molecule Inhibitors of Pancreatic Cancer Stem Cells (SN12C, Adherent) (AID 1259358);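 further: cell survival measured after 48 h of compound exposure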
Outline: (§2)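 Adherent (2D) versus sphere (3D) formats; spheres generated 14 d in SCM beforehand. Compound transferred by pin tool after 4 h, 48 h incubation, CellTiter-Glo endpoint.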

[6] = Identifying Small Molecule Inhibitors of Pancreatic Cancer Stem Cells (SN12C, Spheroid) (AID 1259360); settings: Potency: SN12C spheroid viability
Outline: as §1

[7] = Identifying Small Molecule Inhibitors of Pancreatic Cancer Stem Cells (A278, Adherent) (AID 1259361);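 further: viability read after 48 h compound exposure; nearly all actives have a fitted effect of over 35% in size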
Outline: as §2

CC1(C)S[C@@H]2[C@H](NC(=O)Cc3ccccc3)C(=O)N2[C@H]1C(=O)O
Potency [1]: inactive
Potency [2]: inactive

CCCCCCCCCCCCCCCCCCOP(=O)([O-])OC1CC[N+](C)(C)CC1
remaining proliferation (% of control), lower = more inhibition [3]: 112% [at 18.4 µM]
Potency [4]: inactive
Potency [5]: inactive
Potency [6]: inactive
IC50 (viability decrease) [7]: 8.12 µM (active)
Potency [2]: inactive

CC(=O)OCC(=O)[C@@]1(O)CC[C@H]2[C@@H]3C[C@H](C)C4=CC(=O)C=C[C@]4(C)[C@H]3[C@@H](O)C[C@@]21C
Potency [1]: inactive
Potency [2]: inactive

CCCCCCCC(=O)O
Potency [1]: inactive
Potency [2]: inactive

COc1cc2c(cc1O)CCN[C@]21CS[C@@H]2c3c(OC(C)=O)c(C)c4c(c3[C@H](COC1=O)N1[C@@H]2[C@H]2c3c(cc(C)c(OC)c3O)C[C@@H]([C@@H]1O)N2C)OCO4
Potency [1]: inactive
Potency [2]: 1.46 µM (active) and 1.41 µM (active)

CCCCCCCCCCCC[n+]1ccc2ccccc2c1
Potency [1]: 25.9 µM (active)
Potency [2]: inactive
